RT RNaseH block – blocks HIV-1 RNase H cleavage of RNA/DNA duplex | 65,000 compounds, 1.9% hits | RT-RNase H RNA/DNA duplex cleavage, fluorescence | P04585 | AID 565 | inhibition, % at 10 µM; in the data active = inhibition above about 50%
* hit, by the source's call; ! = a repeat was not active. Many of the other results were omitted from the sample, so hits are more common in it than they were.

SMILES	RT RNaseH block
COc1cccc(/C=N/n2c(SC)nnc2-c2ccccc2)c1O	-3
COc1ccc(NC(=O)CCN2C(=O)C3CC=C(Cl)CC3C2=O)cc1 (stereo not given)	3
C=C(C)CC1Nc2ccccc2NC1CC(=C)C (stereo not given)	0
CN(C(=O)c1cccnc1)c1nnc(-c2cccnc2)s1	66*
Clc1ccccc1-c1nnc2sc(-c3ccco3)nn12	-24
COC(=O)c1sccc1NS(=O)(=O)c1ccc(OC)cc1	-46
CCOC(=O)CSC1=C(C#N)C(=O)NC2(CCCCC2)S1	4
CCN(C(=O)Cc1cccs1)c1nnc(-c2cc(OC)c(OC)c(OC)c2)s1	-20
COc1ccc(N2CC(C(=O)Nc3ccc4c(c3)OCO4)CC2=O)cc1 (stereo not given)	-7
O=C(NCCN1CCOCC1)c1ccc2c(c1)ncn2C1CCCCC1	-16
CCc1cccc(NC(=O)c2ccc(Br)o2)c1	-4
Cc1cc(NC(=O)CSc2nc3sc4c(c3c(=O)n2C)CCCC4)no1	6
COc1cccc(NC(=O)CSc2nc3c(c(-c4ccco4)c2C#N)CCCC3)c1	58*
CN1CCN(c2ccc(Cl)cc2NS(=O)(=O)c2ccccc2Cl)CC1	-4
N#CC1=C2SCN(Cc3ccco3)CN2C(=O)CC1c1ccc(Cl)cc1 (stereo not given)	54*
Cc1nc(SCC(=O)N2CCN(c3ccccc3)CC2)c2c(=O)n(C)c(=O)n(C)c2n1	-5
COc1ccc(N2Cc3ccccc3C2)cc1Cl	55*
N#C/C(=C\c1ccc[nH]1)S(=O)(=O)c1ccccc1	-76
c1ccc(Cc2nnc3sc(-c4cccnc4)nn23)cc1	3
O=S(=O)(/N=C(/Nc1cc(N2CCOCC2)ncn1)c1ccccc1)c1ccccc1	-14
CCc1ccc(N2CSC3=C(C#N)C(c4cccs4)CC(=O)N3C2)cc1 (stereo not given)	54*
COC(=O)c1sc(=S)sc1C(=O)OC	52*
CC(C)OC(=O)CSc1nnc(-c2cnccn2)n1-c1ccccc1	-5
CC1CCN(c2nc3c(c(=O)[nH]c(=O)n3C)n2CCSc2ncccn2)CC1	-4
Cn1cccc1C1NC(=O)c2c(sc3c2CCC(C(C)(C)C)C3)N1 (stereo not given)	60*
SMILES	RT RNaseH block
O=C(CSc1nnc(-c2ccc(O)cc2)n1Cc1ccco1)N1CCc2ccccc2C1	-13
COC(=O)c1c(NC(=O)c2ccco2)sc(C(=O)Nc2ccc(F)cc2)c1C	56*
CCN1CCCC1CNC(=O)Cn1cccc1C(=O)c1ccccc1 (stereo not given)	-12
Cc1nc(C)c(C(=O)Nc2ccccc2-c2ccccc2)o1	1
Oc1ccccc1C(=S)N1CCCCC1	53*
CCN(CC)C(=O)CSc1ccccc1N	7
COCCCn1c(C)nc2c(c1=O)c1nc3ccccc3nc1n2CCc1ccccc1	-17
Cc1nc2ccc(C(=O)O)cc2c2c1CC(C)S2 (stereo not given)	63*
O=C(NCc1ccco1)c1ccc(CS(=O)(=O)Cc2ccc(Cl)cc2)o1	-8
CCOC(=O)c1sc(N)c(C#N)c1COC(=O)CNC(=O)c1ccccc1	-10
CCCCOC(=O)CSc1nc(N)c(C#N)c(-c2ccc(OCC)cc2)c1C#N	-10
CNC(=O)c1c(NC(=O)c2nc3ccccc3s2)sc2c1CCC2	-12
O=C(CSc1nc2ccccc2o1)Nc1ccc(N2CCOCC2)cc1	-3
CN(C)c1ccc(/C(=N\O)c2ccccc2)cc1	12
COc1ccc(-n2c(C)cc(C(=O)CSc3nn4c(=O)c(C(C)(C)C)nnc4s3)c2C)cc1	50*
O=C(Nc1ccc2c(c1)OCCO2)C1CCN(C(=O)c2ccc(F)cc2)CC1	-1
OCCn1c(SC2CCCCC2)nc2ccccc21	-13
COC(=O)c1ccc(COc2ncnc3c(Cl)cc(Cl)cc23)o1	-40
CCOC(=O)c1c(-c2cccs2)csc1NC(=O)CN1CCOCC1	-22
COc1cc(C(=S)N2CCCCC2)ccc1OCC(=O)N1CCCC1	13
CCCCCn1c(SCCOCC)nc2c1c(=O)[nH]c(=O)n2C	-14
N#Cc1c(N)nc2c(c1-c1cccnc1)CCCCC2	-13
c1cncc(-c2nn3cnnc3s2)c1	4
CC(C)c1ccc(C2CC(=O)N3CN(Cc4ccco4)CSC3=C2C#N)cc1 (stereo not given)	59*
Cc1csc(NC(=O)Cc2nn(C)c(=O)c3ccccc23)n1	11
SMILES	RT RNaseH block
COc1ccc(C2=Nn3c(nnc3-c3ccccc3)SC2)cc1OC	-2
Cc1ccc(Cl)cc1N1CCN(CC(=O)Nc2ccc3[nH]c(=O)[nH]c3c2)CC1	-17
Cc1sc2nc(SCC(=O)NCc3ccco3)n(-c3ccccc3)c(=O)c2c1C	27
COc1ccc(NC(=O)c2cc(C)on2)cc1OC	1
O=C(NC1CCCCC1)C1CCCN1S(=O)(=O)c1cccc2nsnc12 (stereo not given)	-1
Cc1ccc(-c2nnc3sc(-c4ccncc4)nn23)cc1	-42
C=CCOC(=O)C1=C(C)Nc2nc3ccccc3n2C1c1ccncc1 (stereo not given)	4
COCCN1Cc2cccc(C(=O)Nc3c(C)cccc3C)c2C1=O	58*
CCOCCn1c(SCCCc2ccccc2)nc2c1c(=O)[nH]c(=O)n2C	-41
CCOC(=O)C1(C)NC(c2ccc(OC)cc2OC)C2C(=O)N(c3cccc(OC)c3)C(=O)C21 (stereo not given)	-4
O=C(Nc1nc(-c2cccnc2)cs1)c1ccc(S(=O)(=O)N2CCOCC2)cc1	-1
COCCCn1c(SCC(=O)OC2CCCCC2)nnc1-c1ccco1	-3
CCn1cc(C(=O)Nn2cnnc2)c(=O)c2ccc(C)nc21	2
O=C(Nc1nnc(CCc2ccccc2)s1)c1ccco1	-13
COc1ccc(CCNC(=O)CCn2c(SCC#N)nc3ccccc3c2=O)cc1OC	-11
CCOc1ccc(NC(=O)c2oc3ccccc3c2NC(=O)C(C)C)cc1	-10
C=CCn1c(-c2ccccc2)n[nH]c1=S	7
COc1cc(NS(C)(=O)=O)c(OC)cc1NC(=O)c1ccccc1	1
CSc1nc2c(c(=O)[nH]1)C(c1ccncc1)C(C(=O)OC(C)C)=C(C)N2 (stereo not given)	-7
CCCC(=O)N(C)c1nnc(-c2ccc(OC)cc2)s1	32
COC(=O)c1ccc(C)c(NS(=O)(=O)c2ccc(OC)cc2)c1	-61
Cc1cc2oc(=O)cc(CN3CCN(C/C=C/c4ccccc4)CC3)c2cc1O	13
COc1cc(C2C3=C(CC(C)(C)CC3=O)Nc3c2c(=O)[nH]c(=O)n3Cc2ccccc2)ccc1O (stereo not given)	67*!
N#CC1=C(N)N2C(=C(C#N)C1c1ccccc1)Sc1ccccc12 (stereo not given)	2
CCOC(=O)C1=C(CC)OC(N)=C(C#N)C1c1cc(OC)ccc1OC (stereo not given)	-28
CC(C)(C)NC(=O)c1ccccc1-c1nc(-c2ccccc2Cl)no1	-13
COc1ccc(-c2nc(CSCC(=O)N3CCN(C4CCCCC4)CC3)c(C)o2)cc1OC	-11
CCC1CCc2c(sc(NC(=O)c3ccoc3C)c2C(N)=O)C1 (stereo not given)	53*
COc1ccc(-c2nnc(SCc3cc(C)cc(C)c3)o2)cc1	-37
COC(=O)CNC(=O)c1nn(-c2cccc(OC)c2)c(=O)c2ccccc12	-7

Assay outcomes: PubChem BioAssay, University of Pittsburgh Molecular Library Screening Center
